From PubChem BioAssay
Several values for one entry are separate records, joined by “and”; a condition that tells them apart may be missing. Equal entries are not always repeated. Where a structure was tested more than once in an assay, its records may differ in their call. Activity calls are given as the source filed them.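 Rule for the calls: active = z-score of at least 1.8 in each of two replicates, scored against plate mean and spread of sample wells; inactive = the rest.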

assay: galactose survival enhancers in mitochondrial complex I cybrids – cell-based, galactose medium, ATP luminescence, primary screen (AID 1645843); conditions: complex I mutant cybrid cells, 72 h, stronger effect = higher value;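 note: positive z means more ATP and so rescue of galactose-driven cybrid death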

| Structure (SMILES) | z-score |
| --- | --- |
| COc1ccc(CN(CCN(C)C)c2ccccn2)cc1 | -0.145 (inactive) and 0.84 (inactive) and 0.65 (inactive) |
| O=C(O)c1ccccc1Nc1cccc(C(F)(F)F)c1 | 0.44 (inactive) |
| C[n+]1cc2c3c(ccc2c2ccc4cc5c(cc4c21)OCO5)OCO3 | -1.38 (inactive) |
| C=CCc1ccccc1OCC(O)CNC(C)C (centres undefined) | -0.345 (inactive) and 0.39 (inactive) |
| CC(=O)Nc1ccc(O)cc1 | -0.13 (inactive) |
| CN(C)CCCN1c2ccccc2Sc2ccc(C(F)(F)F)cc21 | -1.38 (inactive) |
| CN(C)CCC=C1c2ccccc2C=Cc2ccccc21 | -1.16 (inactive) |
| COc1ccccc1OCC(O)CO (centres undefined) | 0.37 (inactive) |
| Cc1[nH]c(C)c(Cl)c(=O)c1Cl | 0.41 (inactive) |
| Nc1ccc(C(=O)O)c(O)c1 | 0.45 (inactive) |
| CCN(CC)C(=O)N1CCN(C)CC1 | 0.74 (inactive) |
| O=C(O)c1cn(-c2ccc(F)cc2)c2cc(N3CCNCC3)c(F)cc2c1=O | 0.12 (inactive) |
| CN(C)[C@@H]1C(=O)C(C(N)=O)=C(O)[C@@]2(O)C(=O)C3=C(O)c4c(O)ccc(Cl)c4[C@@H](O)[C@H]3C[C@@H]12 | 2.89 (active) |
| CCN(CC)C(C)CN1c2ccccc2Sc2ccccc21 (centres undefined) | -0.44 (inactive) |
| CCN(CC)CCOCCOC(=O)C1(c2ccccc2)CCCC1 | -0.64 (inactive) and -0.655 (inactive) |
| COc1ccc(CCN2CCC(Nc3nc4ccccc4n3Cc3ccc(F)cc3)CC2)cc1 | -0.615 (inactive) and -2.45 (inactive) |
| C[C@]12CCC(=O)C=C1C=C[C@@H]1[C@@H]2CC[C@@]2(C)[C@H]1CC[C@@]21CCC(=O)O1 | -0.645 (inactive) |
| COc1cccc2c1C(=O)c1c(O)c3c(c(O)c1C2=O)C[C@@](O)(C(=O)CO)C[C@@H]3O[C@H]1C[C@H](N)[C@H](O)[C@H](C)O1 | -0.63 (inactive) and -2.04 (inactive) |
| O=C(N[C@H](CO)[C@H](O)c1ccc([N+](=O)[O-])cc1)C(Cl)Cl | -0.74 (inactive) |
| C/C=C/c1ccc(OC)cc1 | 0.095 (inactive) |

| Structure (SMILES) | z-score |
| --- | --- |
| CNC[C@H](O)c1ccc(O)c(O)c1 | -1.02 (inactive) |
| CO[C@@]12[C@H](COC(N)=O)C3=C(C(=O)C(C)=C(N)C3=O)N1C[C@@H]1N[C@@H]12 | -1.99 (inactive) |
| Cc1nnc(SCC2=C(C(=O)O)N3C(=O)[C@@H](NC(=O)Cn4cnnn4)[C@H]3SC2)s1 | -0.3 (inactive) |
| CN(C)CCC(c1ccccc1)c1ccccn1 (centres undefined) | 0.62 (inactive) and -0.17 (inactive) |
| COC(=O)[C@@H]1[C@H]2C[C@H]3c4[nH]c5ccccc5c4CCN3C[C@@H]2CC[C@@H]1O | 0.525 (inactive) and 0.82 (inactive) |
| Cc1ccc(C(=O)Nc2ccc(S(=O)(=O)O)c3cc(S(=O)(=O)O)cc(S(=O)(=O)O)c23)cc1NC(=O)c1cccc(NC(=O)Nc2cccc(C(=O)Nc3cc(C(=O)Nc4ccc(S(=O)(=O)O)c5cc(S(=O)(=O)O)cc(S(=O)(=O)O)c45)ccc3C)c2)c1 | 4.14 (active) and 1.81 (inactive) and 0.955 (inactive) |
| N[C@@H](Cc1ccc(O)c(O)c1)C(=O)O | -0.965 (inactive) and -1.59 (inactive) |
| C[C@]12CC[C@@H]3c4ccc(O)cc4CC[C@H]3[C@@H]1C[C@@H](O)[C@@H]2O | 0.76 (inactive) |
| O=C1NCC2(CCN(CCc3ccccc3)CC2)O1 | 0.155 (inactive) |
| O=C(O)CN1C(=O)c2cccc3cccc(c23)C1=O | 0.415 (inactive) |
| COc1ccnc(CS(=O)c2nc3ccc(OC(F)F)cc3[nH]2)c1OC (centres undefined) | 1.18 (inactive) |
| C=CC(N)CCC(=O)O (centres undefined) | 0.155 (inactive) |
| CC(=O)Oc1ccc(C(c2ccc(OC(C)=O)cc2)c2ccccn2)cc1 | -0.6 (inactive) |
| CCN(CC)CCNC(=O)c1cc(S(C)(=O)=O)ccc1OC | 0.285 (inactive) |
| CC(C)(Oc1ccc(CCNC(=O)c2ccc(Cl)cc2)cc1)C(=O)O | 0.225 (inactive) and 0.83 (inactive) |
| CCCCNc1ccc(C(=O)OCCN(C)C)cc1 | -0.23 (inactive) |
| NC(N)=N/N=C/c1c(Cl)cccc1Cl | -0.795 (inactive) and 0.845 (inactive) and -1.38 (inactive) |
| O=C(Nc1ccc([N+](=O)[O-])cc1Cl)c1cc(Cl)ccc1O | -1.18 (inactive) |
| O=C1C(=O)c2ccccc2C(O)=C1C1CCC(c2ccc(Cl)cc2)CC1 (centres undefined) | -0.055 (inactive) |
